The full list was thinned out, with hits kept by preference.
TTR transcr act – TTR transcription activators in neuroblastoma reporter cells, primary screen, cell-based, luminescence, SH-SY5Y, TTR promoter Gaussia luciferase; 100% = recombinant luciferase protein wells; activation, % at 16.7 µM; AID 1117267, 2014; 92,000 compounds, 1.3% hits;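 active = activation above the mean of all tested compounds plus 3 SD, cut at about 9.5% in these data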;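 also: cells exposed to compounds for one day before reading; 0% = median of all test compound wells on the plate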
HuH7 TTR inh – TTR promoter reporter inhibitors in hepatoma cells, counter-screen for TTR transcription activator project, cell-based, luminescence, HuH7 hepatoma; shares compounds with TTR transcr act; HuH7 TTR promoter-Gaussia luciferase reporter; inhibition, % at 16.7 µM; 1,100 compounds, 4% hits;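 active = average inhibition above the solvent-only control wells' mean plus 3 SD, cut at about 15% in these data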;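 also: 0% = cells with DMSO only and 100% = cells with inhibitor control FD; inhibitors lower well luminescence so higher value means more inhibition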
TTR act confirm – TTR transcription activators, retest, confirmation, cell-based, luminescence, SH-SY5Y, triplicate | shares compounds with TTR transcr act | activation, % at 16.7 µM | SHSY5Y TTR promoter Gaussia luciferase; 100% = purified Lucia enzyme wells, no cells | 1,100 tested, under 10 active;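 active = mean activation above a set limit taken from the earlier primary screen, cut at about 11% in these data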;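 also: 0% = DMSO-treated cells and 100% = recombinant Lucia luciferase without cells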
The depositor's hits bear a star.

How did CC(=O)O[C@H](COc1c2ccoc2cc2oc(=O)ccc12)C(C)(C)O do in these assays?
TTR transcr act: -1

How did Cc1onc(-c2ccccc2)c1C(=O)N1CCC(CO)(Cc2ccccc2)CC1 do in these assays?
TTR transcr act: 0

What do the screens show for `CCOC(=O)N1CCN(c2cc(N(C)CCO)c([N+](=O)[O-])c3nonc23)CC1`?
TTR transcr act: -1

Results for CC(=O)Nc1ccc(S(=O)(=O)Nc2ccc3ccccc3n2)cc1 ?
TTR transcr act: -1

How did CCc1cccc2c(C=C(C#N)C#N)cn(CC(=O)N3CCCCCC3)c12 do in these assays?
TTR transcr act: 1

How did Cc1ccc(CNC(=O)c2ccc(N3CCC4(CC3)CC(c3ccccc3)=NO4)c(NC(=O)c3ccco3)c2)cc1 do in these assays?
TTR transcr act: -1

Results for CCOC(=O)C1=C(CSc2nc(-c3ccncc3)ccc2C#N)OC(N)=C(C#N)C1c1ccc(OC)cc1 (centres undefined) ?
TTR transcr act: 2

How did CCS(=O)(=O)Nc1ccc(-c2nnc(SCC(=O)OC)o2)cc1 do in these assays?
TTR transcr act: 10*; HuH7 TTR inh: -7; TTR act confirm: 0

Results for COc1ccc(N=Cc2[nH]c3ccccc3c2O)cc1 ?
TTR transcr act: 14*; HuH7 TTR inh: -1; TTR act confirm: 0

Results for CCCCn1nc2cc(C(=O)N[C@H](C)C3CCCCC3)ccc2c1OCC ?
TTR transcr act: 12*; HuH7 TTR inh: -6; TTR act confirm: 0

How did Cc1ccc(-n2c(=O)c3c4c(sc3n3c(=S)[nH]nc23)CCC4)cc1 do in these assays?
TTR transcr act: 15*; HuH7 TTR inh: -8; TTR act confirm: 2

Results for O=C(O)Cn1c(=O)c2c3c(sc2n(Cc2ccc(Cl)cc2Cl)c1=O)CCCC3 ?
TTR transcr act: 2

What do the screens show for `COc1ccc(CC(=O)N2CCN(c3ccc(F)cc3)CC2)cc1`?
TTR transcr act: 3

Results for CCOc1ccc(/C=C2/C(=N)N3OC(C)=CC3=NC2=O)cc1OC ?
TTR transcr act: 9.9*; HuH7 TTR inh: -9; TTR act confirm: 0

Results for CCn1c(=O)cc(OCC(=O)Nc2nc(C)cs2)c2ccccc21 ?
TTR transcr act: 11*; HuH7 TTR inh: -23; TTR act confirm: 0

How did O=C1c2ccccc2NC(c2ccccc2)N1CCCN1CCOCC1 (centres undefined) do in these assays?
TTR transcr act: -1

Results for N#Cc1ccc(C(=O)NC(=S)N2CCN(C=O)CC2)cc1 ?
TTR transcr act: -1

How did COc1ccc(C(=O)NCCNc2ccc([N+](=O)[O-])cc2)cc1 do in these assays?
TTR transcr act: 3

How did O=C(c1ccccc1)c1ccc(OCCn2cnc3ccccc3c2=O)cc1 do in these assays?
TTR transcr act: 0

What do the screens show for `CN(Cc1cccs1)c1ncnc2ccc(-c3ccc4c(c3)OCO4)cc12`?
TTR transcr act: 0

How did O=C(/C=C/c1cccc([N+](=O)[O-])c1)OCC1CCCO1 (centres undefined) do in these assays?
TTR transcr act: -1

Results for Cc1cc(NC(=O)C23CC4CC(C2)CC(n2cnc([N+](=O)[O-])n2)(C4)C3)no1 ?
TTR transcr act: -3

What do the screens show for `Clc1ccc(CNc2ccc3nnc(-c4ccccc4)n3n2)cc1`?
TTR transcr act: 4

What do the screens show for `CCCCCCCC(=O)N[C@H]1CC[C@@]23CCCN2C(=O)CCC[C@H]3[C@H]1CCC`?
TTR transcr act: 0

Results for Cc1nn(CCOc2cccc(Br)c2)c(C)c1[N+](=O)[O-] ?
TTR transcr act: 0

How did CCOc1ccc(C(=O)NCC(=O)NCC(c2ccco2)N2CCCCC2)cc1 (centres undefined) do in these assays?
TTR transcr act: 0

How did COc1ccc(S(=O)(=O)CCC(=O)N2CCN(c3ccc(F)cc3)CC2)cc1 do in these assays?
TTR transcr act: 10*; HuH7 TTR inh: -12; TTR act confirm: 3

How did COc1cc(OC)cc(C(=O)Nc2ccccc2N2CCOCC2)c1 do in these assays?
TTR transcr act: -1

How did COc1cc2c(=O)n(CC3CCCO3)c(=O)n(CC(=O)Nc3cccc(Cl)c3)c2cc1OC (centres undefined) do in these assays?
TTR transcr act: 10*; HuH7 TTR inh: -27; TTR act confirm: 0

What do the screens show for `Cc1ccc(S(=O)(=O)N(C)CC(=O)N2CCN(Cc3ccccc3)CC2)cc1`?
TTR transcr act: 0

Results for CCn1c(C(O)c2cccc(OC)c2OC)nc2ccccc21 (centres undefined) ?
TTR transcr act: 6

How did Cc1noc(C)c1COc1ccc(C(=O)Nc2ccccc2)cc1 do in these assays?
TTR transcr act: 0

Results for C[C@H]1CN([C@@H](C)CO)S(=O)(=O)c2ccc(Br)cc2O[C@H]1CN(C)Cc1ccccc1 ?
TTR transcr act: 1

Results for CCN(CC)C(=O)CSc1ncnc2sc(-c3ccccc3)cc12 ?
TTR transcr act: -4

Results for OCC[C@H]1C[C@H](O)[C@@H](O)[C@]2(CCc3ccccc3CO2)O1 ?
TTR transcr act: -2

What do the screens show for `COc1ccc(-n2cc(CNCCCN3CCCC3=O)c(-c3ccccc3Cl)n2)cc1`?
TTR transcr act: 1

Results for CCOC(=O)CCCCCCCCC(=O)Nc1ccc(-n2[nH]c(=O)cc2C)cc1 ?
TTR transcr act: 2

What do the screens show for `COc1cc(Cl)c(CN2CCC(CCC(=O)NC3CC3)CC2)cc1OC`?
TTR transcr act: 1

How did O=C(CCSc1ccc(Br)cc1)c1ccc(O)cc1 do in these assays?
TTR transcr act: 1

Results for Cc1nc2ccccc2n1S(=O)(=O)c1ccc(Br)cc1 ?
TTR transcr act: 7

What do the screens show for `Cc1ccc[n+](CC(=O)Nc2ccc(N(C)C)cc2)c1`?
TTR transcr act: -1

What do the screens show for `Cc1ccc(S(=O)(=O)NCC2Cc3ccccc3N2S(=O)(=O)c2ccc(C)cc2)cc1` (centres undefined)?
TTR transcr act: 0

Results for Cc1cc(C)c(S(=O)(=O)N2CCN(C(=O)C(C)Cn3cncn3)CC2)c(C)c1 (centres undefined) ?
TTR transcr act: 1

Results for CCOC(=O)c1cc(/C(C)=N/OC(=O)c2ccc(Cl)cc2)on1 ?
TTR transcr act: 9.8*; HuH7 TTR inh: -8; TTR act confirm: -1

What do the screens show for `COc1ccc(CC(=O)NNS(=O)(=O)c2ccccc2[N+](=O)[O-])cc1`?
TTR transcr act: 0

What do the screens show for `CCC/C(C#Cc1ccsc1)=C1/c2ccccc2C(=O)N1c1ccccc1`?
TTR transcr act: -3

Results for COCCNC(=O)c1c[nH]c2ccc(S(=O)(=O)N(C)c3ccc(C)c(C)c3)cc2c1=O ?
TTR transcr act: -1

Results for Cn1c(=O)cc(SCC(=O)NCc2ccco2)c2ccccc21 ?
TTR transcr act: 11*

Results for CCCCC(=O)Nc1cc(C)c(NC(=O)c2cccs2)cn1 ?
TTR transcr act: -2

What do the screens show for `O=C(O)CCN1C(=O)NC2(CCCC2)C1=O`?
TTR transcr act: 17*

Results for COc1ccc2[nH]c(C(=O)N(C)c3ccc(F)cc3F)cc2c1 ?
TTR transcr act: 2

How did CC(C)(C)c1cc(C(=O)NC2CC2)n(Cc2ccc(F)cc2)n1 do in these assays?
TTR transcr act: 9.7*; HuH7 TTR inh: -28; TTR act confirm: 1

Source: PubChem BioAssay
